# Source: the supplement of paper PMC8728848
# Only a selection was taken, and the strongest signals are over-represented in it overall.
# How the values were obtained:
# Assay in all cases: glycan array binding signal (z-score within array); higher = stronger binding
# Conditions in all cases: glycan notation: IUPAC condensed, linker removed
# [1] = biological target: Fuc(a1-2)Gal(b1-3)[Fuc(a1-4)]GlcNAc(b1-2)Man(a1-3)[Fuc(a1-2)Gal(b1-3)[Fuc(a1-4)]GlcNAc(b1-2)Man(a1-6)]Man(b1-4)GlcNAc(b1-4)GlcNAc
# In short: (§1)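 Negative Z-scores can be read as non-binding. The Z-score is calculated within each array and then averaged across arrays of one protein sequence at different concentrations or buffers and across linkers. Arrays, 3228 in all, were curated from the Consortium for Functional Glycomics database and kept only where the protein sequence was available.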
# Fuc(a1-2)Gal(b1-4)Glc6S = biological target: Fuc(a1-2)Gal(b1-4)Glc6S
# In short: as §1
# [2] = biological target: Fuc(a1-2)Gal(b1-4)GlcNAc(b1-2)[Fuc(a1-2)Gal(b1-4)GlcNAc(b1-4)]Man(a1-3)[Fuc(a1-2)Gal(b1-4)GlcNAc(b1-2)Man(a1-6)]Man(b1-4)GlcNAc(b1-4)GlcNAc
# In short: as §1
# [3] = biological target: Fuc(a1-2)Gal(b1-4)GlcNAc6S
# In short: as §1
# [4] = biological target: Fuc(a1-2)[GalNAc(a1-3)]Gal(b1-4)GlcNAc(b1-2)Man(a1-3)[Fuc(a1-2)[GalNAc(a1-3)]Gal(b1-4)GlcNAc(b1-2)Man(a1-6)]Man(b1-4)GlcNAc(b1-4)GlcNAc
# In short: as §1
# [5] = biological target: Fuc(a1-2)[GalNAc(a1-4)]Gal(b1-4)GlcNAc
# In short: as §1
# [6] = biological target: Fuc(a1-3)[Gal(b1-4)]Glc6S
# In short: as §1
# [7] = biological target: Fuc(a1-3)[Gal3S(b1-4)]GlcNAc
# In short: as §1
# [8] = biological target: Gal(a1-3)Gal(b1-4)[Fuc(a1-3)]GlcNAc(b1-2)Man(a1-3)[Gal(a1-3)Gal(b1-4)[Fuc(a1-3)]GlcNAc(b1-2)Man(a1-6)]Man(b1-4)GlcNAc(b1-4)GlcNAc
# In short: as §1
# Gal(a1-4)GlcNAc = biological target: Gal(a1-4)GlcNAc
# In short: as §1
# [9] = biological target: Gal(b1-3)GalNAc(b1-3)Gal(a1-4)Gal(b1-4)Glc
# In short: as §1
# [10] = biological target: Gal(b1-3)GalNAc(b1-4)Gal(b1-4)Glc
# In short: as §1
# [11] = biological target: Gal(b1-3)GlcNAc(b1-3)Gal(b1-4)[Fuc(a1-3)]GlcNAc(b1-6)[Gal(b1-3)GlcNAc(b1-3)]Gal(b1-4)Glc
# In short: as §1
# [12] = biological target: Gal(b1-4)GlcNAc(b1-3)Gal(b1-4)[Fuc(a1-3)]GlcNAc(b1-3)Gal(b1-4)[Fuc(a1-3)]GlcNAc
# In short: as §1
# [13] = biological target: Gal(b1-4)GlcNAc(b1-6)[Gal(b1-3)]GalNAc
# In short: as §1
# Gal3S(b1-4)GlcNAc = biological target: Gal3S(b1-4)GlcNAc
# In short: as §1
# [14] = biological target: Gal3S(b1-4)[Fuc(a1-3)]Glc
# In short: as §1
# [15] = biological target: Gal3S(b1-4)[Fuc(a1-3)]Glc6S
# In short: as §1
# Gal6S(b1-4)Glc = biological target: Gal6S(b1-4)Glc
# In short: as §1
# [16] = biological target: GalNAc(a1-3)GalNAc(b1-3)Gal(a1-4)Gal(b1-4)GlcNAc
# In short: as §1
# GalNAc3S(b1-4)GlcNAc = biological target: GalNAc3S(b1-4)GlcNAc
# In short: as §1
# [17] = biological target: Glc(a1-4)Glc(a1-4)Glc(a1-4)Glc
# In short: as §1
# Glc(b1-4)Glc = biological target: Glc(b1-4)Glc
# In short: as §1
# [18] = biological target: GlcNAc(a1-4)Gal(b1-4)GlcNAc(b1-3)Gal(b1-4)GlcNAc(b1-3)Gal(b1-4)GlcNAc
# In short: as §1
# [19] = biological target: GlcNAc(b1-2)[GlcNAc(b1-4)]Man(a1-3)[GlcNAc(b1-4)][GlcNAc(b1-2)Man(a1-6)]Man(b1-4)GlcNAc(b1-4)GlcNAc
# In short: as §1
# [20] = biological target: GlcNAc(b1-4)GlcNAc(b1-4)GlcNAc
# In short: as §1
# [21] = biological target: GlcNAc(b1-4)GlcNAc(b1-4)GlcNAc(b1-4)GlcNAc(b1-4)GlcNAc
# In short: as §1
# [22] = biological target: GlcNAc(b1-4)GlcNAc(b1-4)GlcNAc(b1-4)GlcNAc(b1-4)GlcNAc(b1-4)GlcNAc
# In short: as §1
# [23] = biological target: GlcNAc(b1-6)Gal(b1-4)GlcNAc
# In short: as §1
# [24] = biological target: GlcNAc6S(b1-3)Gal(b1-4)GlcNAc
# In short: as §1
# Man(a1-3)[Man(a1-6)]Man = biological target: Man(a1-3)[Man(a1-6)]Man
# In short: as §1
# [25] = biological target: Man(a1-3)[Man(a1-6)]Man(b1-4)GlcNAc(b1-4)GlcNAc
# In short: as §1
# [26] = biological target: Neu5Ac(a2-3)Gal(b1-3)GalNAc(b1-4)[Neu5Ac(a2-3)]Gal(b1-4)Glc
# In short: as §1
# [27] = biological target: Neu5Ac(a2-3)Gal(b1-3)GlcNAc
# In short: as §1
# [28] = biological target: Neu5Ac(a2-3)Gal(b1-4)GlcNAc(b1-2)Man(a1-3)[GlcNAc(b1-2)Man(b1-4)GlcNAc(b1-2)Man(a1-6)]Man(b1-4)GlcNAc(b1-4)GlcNAc
# In short: as §1
# [29] = biological target: Neu5Ac(a2-3)Gal(b1-4)[Fuc(a1-3)]GlcNAc
# In short: as §1
# [30] = biological target: Neu5Ac(a2-6)Gal(b1-4)GlcNAc(b1-2)Man(a1-3)Man(b1-4)GlcNAc(b1-4)GlcNAc
# In short: as §1
# [31] = biological target: Neu5Ac(a2-6)Gal(b1-4)GlcNAc(b1-2)Man(a1-6)[Gal(b1-4)GlcNAc(b1-2)Man(a1-3)]Man(b1-4)GlcNAc(b1-4)GlcNAc
# In short: as §1
# [32] = biological target: Neu5Ac(a2-6)GlcNAc(b1-4)GlcNAc(b1-4)GlcNAc
# In short: as §1
# [33] = biological target: Neu5Ac(a2-8)Neu5Ac(a2-8)Neu5Ac
# In short: as §1
# Neu5Gc(a2-3)Gal(b1-4)Glc = biological target: Neu5Gc(a2-3)Gal(b1-4)Glc
# In short: as §1
binder,measurement,setting,value
CIH1 (Colletotrichum higginsianum) (protein) LPQATPTTPTPTSASAAATISATSSPTCSPGPVIDYTVVSGDTLTIISQRFSSGICNIADASGITNPNFLSLGQVLQVPTYVCTPDNTSCLAKEGSDTCVEGGPATHTIVAGDTFFLVAQSLGLDVNALLAANEGVDPLLLQIGDVINIPVC,glycan array binding signal (z-score),[1],0.015
same,glycan array binding signal (z-score),Fuc(a1-2)Gal(b1-4)Glc6S,-0.071
same,glycan array binding signal (z-score),[2],-0.061
same,glycan array binding signal (z-score),[3],0.014
same,glycan array binding signal (z-score),[4],-0.074
same,glycan array binding signal (z-score),[5],-0.071
same,glycan array binding signal (z-score),[6],-0.072
same,glycan array binding signal (z-score),[7],-0.065
same,glycan array binding signal (z-score),[8],0.011
same,glycan array binding signal (z-score),Gal(a1-4)GlcNAc,-0.052
same,glycan array binding signal (z-score),[9],-0.071
same,glycan array binding signal (z-score),[10],-0.063
same,glycan array binding signal (z-score),[11],-0.057
same,glycan array binding signal (z-score),[12],-0.079
same,glycan array binding signal (z-score),[13],-0.072
same,glycan array binding signal (z-score),Gal3S(b1-4)GlcNAc,-0.067
same,glycan array binding signal (z-score),[14],-0.081
same,glycan array binding signal (z-score),[15],0.006
same,glycan array binding signal (z-score),Gal6S(b1-4)Glc,-0.079
same,glycan array binding signal (z-score),[16],-0.066
same,glycan array binding signal (z-score),GalNAc3S(b1-4)GlcNAc,-0.066
same,glycan array binding signal (z-score),[17],-0.047
same,glycan array binding signal (z-score),Glc(b1-4)Glc,-0.046
same,glycan array binding signal (z-score),[18],-0.08
same,glycan array binding signal (z-score),[19],-0.065
same,glycan array binding signal (z-score),[20],2.91
same,glycan array binding signal (z-score),[21],9.28
same,glycan array binding signal (z-score),[22],20
same,glycan array binding signal (z-score),[23],-0.073
same,glycan array binding signal (z-score),[24],-0.055
same,glycan array binding signal (z-score),Man(a1-3)[Man(a1-6)]Man,-0.045
same,glycan array binding signal (z-score),[25],-0.069
same,glycan array binding signal (z-score),[26],-0.055
same,glycan array binding signal (z-score),[27],-0.05
same,glycan array binding signal (z-score),[28],-0.08
same,glycan array binding signal (z-score),[29],-0.069
same,glycan array binding signal (z-score),[30],-0.004
same,glycan array binding signal (z-score),[31],-0.069
same,glycan array binding signal (z-score),[32],-0.004
same,glycan array binding signal (z-score),[33],-0.065
same,glycan array binding signal (z-score),Neu5Gc(a2-3)Gal(b1-4)Glc,-0.081
